NR3A LBD binder = NR3A (human) ligand-binding domain modulation | NR3A LBD differential scanning fluorimetry, Tm shift; 0% = protein alone, 100% = glycine-bound protein | AID 1259313 | 340,000 tested, 2.5% active | Tm shift relative to glycine control, % at 25 µM;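 active means melting temperature shift of at least 10% of the positive control shift, at one fixed dose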
UBC13 polyUb = inhibitors of human UBC13 polyubiquitin chain formation; inhibition, % at 20 µM; AID 485273; TR-FRET; 330,000 tested, 0.47% active; P61088; in the data active means inhibition above about 45%, passing the limit was not always enough
SUMO HTRF inh = SUMOylation inhibition; 290,000 tested, 0.36% active; inhibition, % at 35 µM; HTRF SUMOylation assay, SAE1/SAE2 + UBC9, in vitro; AID 2006; P63279; in the data active means inhibition above about 50%, passing the limit was not always enough
HGIII-sPLA2 inh = Inhibits HGIII-sPLA2 liposome hydrolysis, primary screen. Q9NZ20. QFRET BODIPY PC-A2 liposome hydrolysis, fluorescence. inhibition, % at 12.2 µM. 370,000 tested, 0.56% active. AID 743126;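 active means inhibition above mean plus 3 SD of compounds lying within the high and low control bounds, cut at about 19% in these data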;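 further: 0% = median of test compound wells and 100% = no enzyme DMSO wells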
Active calls of the source: *; / = no result given. In the library only some 3.3% were active in any assay of this set; here they are far more common.

SMILES	NR3A LBD binder	UBC13 polyUb	SUMO HTRF inh	HGIII-sPLA2 inh
Cc1cc(C)nc(NS(=O)(=O)c2ccc(NC(=O)Nc3ccccc3F)cc2)n1	11.3*	-1.3	22.3	-20.3
CCc1ccccc1NC(=O)[C@@H]1CCCN1S(=O)(=O)c1cccc2cccnc12	/	/	/	-2.5
CC(C)(C)c1ccc(C(=O)OC/C(O)=C(\C#N)c2nc3ccccc3s2)cc1	17.5*	-4.1	10.0	-6.4
CCCCC(=O)Nc1ccc(C(=O)Nc2ccc(S(=O)(=O)N3CCCC3)cc2)cc1	30.7*	7.4	-4.7	-7.3
CC(C)c1ccc(NC(=S)NCCc2c[nH]c3ccccc23)cc1	30.6*	4.2	1.1	-18.1
O=C(Cc1ccccc1)NC(CSSCC(NC(=O)Cc1ccccc1)C(=O)O)C(=O)O (configuration not stated)	36.1*	/	/	5.2
O=C(CSc1nc2[nH]c(=O)cc(O)c2s1)Nc1ccc(Cl)c(C(F)(F)F)c1	11.9*	-30.6	/	-0.1
CCCCC(=O)Nc1c(C)cc(C)cc1Cl	13.9*	-14.8	16.3	0.4
CCOc1ccc(C2Nc3ccc4ccccc4c3-c3c2c(=O)oc2ccccc32)cc1 (configuration not stated)	14.1*	-1.2	40.0	-1.1
Cc1ccccc1/C=N/NC(=O)c1ccc(-n2cnnn2)cc1	29.8*	3.0	/	-1.6
Cc1ccnc(N2C(=O)c3ccccc3C2Nc2ccccc2Cl)c1 (configuration not stated)	-3.8	12.2	5.7	3.8
CC(C)C[C@@H]1COc2cc(Br)ccc2S(=O)(=O)N1Cc1cn(Cc2ccc(F)cc2)nn1	/	/	/	7.2
CCCC(=O)Nc1cccc(NC(=O)Cc2ccc(Cl)cc2)c1	/	/	/	6.8
O=C(Nc1nc(-c2ccccc2)cs1)c1ccco1	-21.5	5.0	-8.8	-7.4
C#CCOCCOCCOCCNc1nc(N2CCN(C(=O)CCCCCCCCCCNC(=O)[C@H](CCCCN)n3cc(C[C@@H](C)CC)nn3)CC2)nc(N2CCN(C(=O)CCCCCCCCCCNC(=O)[C@@H]([C@H](C)O)n3cc(C)nn3)CC2)n1	11.5*	118.1*	/	/
Cc1cccc(C)c1NC(=O)Cn1nnc(-c2ccncc2)n1	/	/	/	3.0
Cc1ccc(NC(=O)c2c(C)noc2-c2snnc2C)cc1	11.9*	5.4	1.6	-6.5
Cc1ccc(NC(=O)CC2S/C(=N/N=C/C=C/c3ccccc3)NC2=O)cc1Cl (configuration not stated)	15.2*	-46.7	-9.1	11.4
Fc1ccc(-n2cc(-c3ccccc3)c3c(=S)nc[nH]c32)cc1	-7.6	42.7	-0.6	-0.7
N#CC1=C(N)C(C#N)(C#N)[C@H](c2ccoc2)[C@H]2CN(Cc3ccccc3)CC=C12	-2.9	-19.2	62.1*	-17.6
COc1ccc(C)cc1NC(=O)c1ccc(NS(=O)(=O)c2cccs2)cc1	-6.3	-10.4	-9.1	-29.3
Cc1cc([N+](=O)[O-])ccc1P(=O)(O)c1ccc([N+](=O)[O-])cc1C	15.4*	/	/	1.3
Cc1c(C(C)c2ccccc2O)c2ccccc2n1C (configuration not stated)	/	/	/	3.3
COc1ccc(CN(CCN2CCOCC2)C(=O)c2ccccc2C)cc1OC	/	/	/	5.2
COc1ccc(NC(=O)c2cccc(OS(=O)(=O)N(C)C)c2)cc1	11.7*	11.1	-1.4	-5.4
SMILES	NR3A LBD binder	UBC13 polyUb	SUMO HTRF inh	HGIII-sPLA2 inh
CO[C@H]([C@H](C)/C=C/N(C)C=O)[C@@H](C)C(=O)CC[C@H](C)[C@H](O)[C@H](C)[C@H]1OC(=O)/C=C/C(C)=C/C[C@H](O)C[C@@H]2C=CC[C@@H](C[C@H](OC)C(C)(O)[C@@H](OC)C[C@@H](OC)[C@@H]1C)O2 (some centres not stated)	/	/	/	-22.1
COc1ccc(OC)c(S(=O)(=O)Nc2ccc(C(=O)Nc3cc(C)on3)cc2)c1	/	/	/	-16.4
C#CCN1C(=O)[C@]2(NCCc3c2[nH]c2ccc(OC)cc32)c2cc(F)ccc21	/	/	/	-0.6
C=CCN1C(=O)[C@H](CC(=O)N2CCSCC2)[C@@]2(C(=O)OCC)CCCC=C12	/	/	/	0.2
Cc1ccc(NC(=O)CSc2nnc(-c3cccnc3)n2Cc2ccco2)c(C)c1	/	/	/	-1.1
CN1CCN(CCC(=O)Nc2ccc(Br)cc2)CC1	-2.1	-5.0	4.2	2.1
O=C(NCCN1CCC(Cc2ccccc2)CC1)C1CCCN(S(=O)(=O)c2ccc(Br)s2)C1 (configuration not stated)	/	/	/	-25.4
COc1ccc(S[C@]2(C(=O)N(C)C)CC(=O)N[C@@H]2c2ccc(OC)cc2)cc1	/	/	/	0.0
O=C(NCCc1c[nH]c2ccccc12)OCc1cn(-c2ccccc2Cl)nn1	/	/	/	-72.2
O=C1c2cccc3cccc(c23)C(=O)N1c1ccc(O)cc1	-1.4	0.7	0.4	-8.8
CC(C)=NN/C(N)=N/C(=S)Nc1ccc(C)cc1	13.1*	12.2	10.9	-5.1
COc1cc(OC)c2cc(C(=O)N/N=C/c3ccccc3O)[nH]c2c1	36.6*	-0.9	10.0	2.2
Cc1ccc(SCc2c(C(=O)N/N=C/c3ccc4c(c3)OCO4)nnn2-c2nonc2N)cc1	30.8*	-4.3	-5.6	1.4
CN(/N=C/c1ccc(O)cc1O)c1ncc(C(F)(F)F)cc1Cl	25.9*	-7.3	0.1	-11.4

Source: PubChem
